Sampled rows, rich in hits. Any-hit rate of the full collection: about 2.4%.
D2 PAM-1 – positive allosteric modulators of human D2 dopamine receptor; DiscoveRx D2 beta-arrestin cells, luminescence, 90 min; 100% = 57 uM dopamine signal; 360,000 compounds, 0.23% hits; AID 624464; potentiation, % (concentration not given with the values); P14416; in the data active = potentiation above about 50%; inconclusive = mostly about 30% to 49%
Target sequence (P14416 whole entry, looked up): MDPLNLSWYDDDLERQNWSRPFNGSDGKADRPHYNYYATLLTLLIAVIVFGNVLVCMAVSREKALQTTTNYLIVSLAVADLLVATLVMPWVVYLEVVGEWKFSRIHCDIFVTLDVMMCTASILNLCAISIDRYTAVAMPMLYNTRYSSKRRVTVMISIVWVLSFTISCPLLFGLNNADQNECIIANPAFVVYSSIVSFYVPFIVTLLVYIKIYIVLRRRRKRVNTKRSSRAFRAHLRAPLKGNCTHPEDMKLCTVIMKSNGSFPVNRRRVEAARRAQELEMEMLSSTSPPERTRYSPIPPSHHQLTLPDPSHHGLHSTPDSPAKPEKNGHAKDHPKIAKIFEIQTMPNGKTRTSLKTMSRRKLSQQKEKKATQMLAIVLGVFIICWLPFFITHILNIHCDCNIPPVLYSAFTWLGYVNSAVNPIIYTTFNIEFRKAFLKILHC
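PathHunter beta-arrestin assay in DiscoveRx D2 cells. Compounds were added with an EC20 of dopamine (50 nM final) for 90 min at 37 deg C. Luminescence was read 1 h after detection reagent, with 57 uM dopamine as the EC100 control.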
D2 PAM-2 – positive allosteric modulators of human D2 dopamine receptor. HEK293 T-REx D2, calcium flux, EC20 dopamine potentiation. potentiation, % at 10 µM. 340,000 compounds, 0.34% hits. AID 485347;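 active = potentiation over 3 SD above the plate norm, cut at about 30% in these data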; also: 0% is about no effect
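Tetracycline-induced Hek293 Trex D2 cells, force-coupled to calcium, loaded with no-wash calcium dye. Compound added with 180 s kinetic read for agonism, then EC20 dopamine and a further 180 s read for potentiation.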
D2 ag-1 – activates the human D2 dopamine receptor; activation, % (no concentration beside the values); 360,000 compounds, 0.084% hits; P14416; DiscoveRx PathHunter D2 beta-arrestin, luminescence, 90 min; 100% = 57 uM dopamine signal; AID 624465; in the data active = activation above about 40%; inconclusive = between about 15% and that limit
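DiscoveRx PathHunter D2 beta-arrestin cells (2,100/well) attached overnight, then compound-stimulated 90 min at 37 C in HBSS/10 mM HEPES/0.1% Tween-20 buffer; beta-galactosidase complementation read by luminescence after 1 h at ambient temperature. Dopamine 57 uM final (EC100) as control.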
D2 ag-2 – D2 dopamine receptor (human) agonism; P14416; HEK293 T-REx D2 cells, calcium flux agonist mode; activation, % at 2 µM; 340,000 compounds, 0.53% hits; AID 485358;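 active = activation over 3 SD above normal in the single-dose calcium agonist read, cut at about 30% in these data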; also: 0% is about no effect
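Calcium-flux readout, 1 cycle/sec over 180 s following compound pin transfer, in inducible HEK293 Trex D2 cells (force-coupled); dopamine controls included. Positive calcium responses during this window marked compounds as potential agonists.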
D2 antagonist – antagonizes the human D2 dopamine receptor. AID 485344. 340,000 compounds, 2% hits. HEK293 TREx D2 cells, calcium flux, dopamine EC80. inhibition, % at 10 µM. P14416; in the data active = inhibition above about 30%; inactive = below that, where a call was filed; also: 0% is about no effect
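Antagonism is scored as inhibition of an EC80 dopamine-evoked calcium signal in a force-coupled, tetracycline-inducible HEK293 T-REx D2 line, with compound present 180 s before agonist.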
D3 ag – activates human D3 dopamine receptor beta-arrestin recruitment; Potency, µM (top dose mostly 76.9 µM), without a hit: top-dose activation, actives largely listed as activators; 2,300 compounds, 4% hits; shares compounds with D2 ag-2; DiscoveRx D3 beta-arrestin cells, luminescence, 90 min; AID 720506;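 also: potency is read from the fitted curve at half-maximal effect; 100% = dopamine control response; nearly all actives have a fitted effect of over 70% in size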
D2 ag-3 – D2 receptor agonism, beta-arrestin counterscreen | shares compounds with D2 ag-2 | 2,300 compounds, 5.9% hits | Potency, µM (highest dose often 76.9 µM), without a hit: top-dose activation, usual class: activators | DiscoveRx PathHunter D2 beta-arrestin, luminescence, 90 min; response scale: percent relative to full dopamine signal | AID 720507; also: potency is read from the fitted curve at half-maximal effect; % of control where 0% means no effect; nearly all actives have a fitted effect of over 70% in size
* marks the source's active call; other numbers are inactive results; ? = inconclusive; nt = not tested or not shown; ! = a repeat was not active. Unless noted, calls follow the shape of the dose curve; as a rule, active = well fitted activation curve with a large enough effect; inconclusive = small, poorly fitted or top-dose-only effect; inactive = flat fitted curve, though single readings scatter.

SMILES	D2 PAM-1	D2 PAM-2	D2 ag-1	D2 ag-2	D2 antagonist	D3 ag	D2 ag-3
N#C/C=C/C#N	-1	5	2	0	3	-2%	-5%
Cc1nnc(NC(=O)c2cccn(Cc3ccccc3F)c2=O)s1	nt	2	nt	2	nt	nt	nt
Fc1cccc(F)c1CN1CCN(c2ccc(Cl)cc2)CC1	-14	2	-1	0	-12	nt	nt
CNC(=S)NC1CC2CCCC(C1)N2CC(C)C (centres undefined)	-15	nt	0	nt	nt	nt	nt
COc1ccc(OCC(=O)N2CCN(Cc3cccc(OC)c3OC)CC2)cc1	nt	-3	nt	nt	nt	nt	nt
CSCCC(c1nnnn1-c1ccc2c(c1)OCCO2)N1CCC(n2c(=O)[nH]c3ccccc32)CC1 (centres undefined)	65*	nt	4	nt	nt	nt	nt
Cc1cccc(OC(C)C(=O)NCC2(N(C)C)CCCCC2)c1C (centres undefined)	nt	-7	nt	1	nt	nt	nt
O=C(Nc1ccc2c(c1)OCO2)c1cccn(Cc2ccccc2)c1=O	nt	17	nt	nt	nt	nt	nt
Cc1ccc2scc(N3CCN(C)CC3)c(=O)c2c1	nt	7	nt	1	nt	nt	nt
Cc1ccc(-c2nc(CN3C(=O)CN=C(c4ccccc4)c4ccccc43)c(C)o2)cc1	nt	3	nt	nt	nt	nt	nt
O=c1c2ccccc2nc(/C=C\c2ccccc2F)n1-c1ccc(O)cc1	nt	16	nt	0	nt	nt	nt
CCOc1ccc(CN2CCN(C(=O)Cc3ccccc3)CC2)cc1	-21	-3	-7	1	-14	nt	nt
O=c1[nH]c2ccccc2n1C1CCN(CCCC(c2ccc(F)cc2)c2ccc(F)cc2)CC1	-29	-29	1	2	87*	nt	nt
COc1cccc(-n2c(/C=C/c3ccccc3O)nc3ccccc3c2=O)c1	nt	nt	nt	-1	nt	nt	nt
CCOc1ccc2nc(NC(=O)c3cccn(Cc4ccccc4)c3=O)sc2c1	nt	3	nt	1	nt	nt	nt
COC(=O)C1=C(c2ccc(OCc3ccccc3)cc2)C[C@@H]2CC[C@H]1N2C(=O)NCc1ccc(F)cc1	-6	nt	-9	nt	nt	nt	nt
Fc1ccc(CN2CCN(c3ccc(Cl)cc3)CC2)cc1	-13	-20	-1	0	-13	nt	nt
COc1cc(OC)cc(C(=O)Nc2ccc(Cl)cc2C(=O)c2ccccc2Cl)c1	nt	5	nt	-2	nt	nt	nt
CCCCCc1nc2ccccc2c(=O)n1-c1ccc(C)cc1	nt	9	nt	-1	nt	nt	nt
CC(C)(C)c1cc(C=C(C#N)C#N)cc(C(C)(C)C)c1O	-12	-3	-9	7	20	?	1%
N#C/C(N)=C(/N)C#N	-13	12	-5	0	4	-4%	-5%
N#CC1(c2ccccc2)CCN(C2CC(=O)N(c3ccc(F)cc3)C2=O)CC1 (centres undefined)	-5	31*	5	1	-16	nt	nt
CCc1ccc(CNCCc2c[nH]c3ccccc23)cc1	-77	-16	-3	7	14	-14%	-1%
O=C(Nc1ccc2c(c1)OCCO2)c1cccn(Cc2cccc([N+](=O)[O-])c2)c1=O	nt	-7	nt	7	nt	nt	nt
Brc1cc2c(cc1CN1CCN(c3ccccc3)CC1)OCCO2	1	-23	-4	13	-1	nt	nt
SMILES	D2 PAM-1	D2 PAM-2	D2 ag-1	D2 ag-2	D2 antagonist	D3 ag	D2 ag-3
COc1ccc(N2CCN(CCc3ccncc3)CC2)cc1	-14	nt	-1	3	-22	nt	nt
Cc1ccc(-n2c(/C=C/c3ccccc3)nc3ccccc3c2=O)cc1Cl	nt	7	nt	0	nt	nt	nt
COC(=O)C1=C(c2ccc(OCc3ccccc3)cc2)C[C@@H]2CC[C@H]1N2C(=O)NCc1ccc(N(C)C)cc1	-7	16	-3	1	-4	-1%	4%
Fc1ccccc1CCNCc1cccc2ccccc12	-35	-33	-4	0	31*	nt	nt
COC(=O)C1=C(c2ccc(-c3ccccc3)c(F)c2)C[C@@H]2CC[C@H]1N2C(=O)NCCO	-12	-2	-2	0	4	-2%	2%
COC(=O)C1=C(c2ccc(OC(F)(F)F)cc2)C[C@@H]2CC[C@H]1N2C(=O)N1CCOCC1	0	-2	-7	0	17	-3%	5%
CCOc1ccc(CN2CCCC(C(=O)c3ccccc3OC)C2)cc1 (centres undefined)	-21	-24	7	0	72*	nt	nt
CCCN1CCc2cc(O)cc3c2[C@H]1Cc1ccc(O)c(O)c1-3	129*	nt	241*	nt	nt	nt	nt
Nc1c(C(=O)Nc2ccc(F)c(Cl)c2)sc2nc3c(cc12)N1CCC3CC1	nt	0	nt	0	nt	nt	nt
O=C(COc1cccc(Cl)c1)N1CCN(CCc2ccncc2)CC1	nt	-6	nt	-1	nt	nt	nt
Cc1c(Cl)cccc1NC(=O)CN1C(=O)C(C)N=C(c2ccccc2)c2ccccc21 (centres undefined)	nt	18	nt	0	nt	nt	nt
O=C(CNC(=O)c1ccc(Cl)cc1)Nc1ccc(Br)cc1C(=O)c1ccccc1	-18	-21	1	-1	34*	nt	nt
CC/C(=N\Nc1cccc2ccccc12)c1c(O)[nH]c(=O)[nH]c1=O	55*	8	?	1	-6	nt	nt
CCN1CCN(c2ccc(N)cc2C)CC1	-18	-10	-3	4	13	nt	nt
O=C(Nc1ccc2c(c1)OCCO2)c1cccn(Cc2cccc(F)c2)c1=O	nt	16	nt	0	nt	nt	nt
OC(CNCCc1c[nH]c2ccccc12)C(F)(F)F (centres undefined)	3	-4	5	0	12	nt	nt
O=S1(=O)N(CCN2CC=C(c3c[nH]c4cc(F)ccc34)CC2)c2cccc3c2N1CCC3	-20	-25	12	2	64*	nt	nt
CC(C(N)=O)N1CC(c2ccccc2)CC1=O (centres undefined)	-12	-19	1	45*	0	0%	-2%
CCN1CCN(c2ccc(NC(C)=O)cc2Cl)CC1	-5	9	-4	0	42*	nt	nt
Nc1c(C(=O)NCc2ccco2)c2nc3ccccc3nc2n1CCN1CCCCC1	-9	30*	-1	3	-8	nt	nt
CCCOC(=O)c1ccccc1C(=O)OCCC	-8	7	8	-1	-5	-8%	-3%
CC1(C)CN=C(Nc2ccc(F)c(Cl)c2)S1	-21	0	-9	1	1	nt	nt
CCOc1ccc(NC(=O)c2cccn(Cc3cccc(Cl)c3)c2=O)cc1	nt	2	nt	1	nt	nt	nt
Cc1ccsc1C(=O)C1CCCN(Cc2ccn[nH]2)C1 (centres undefined)	-28	5	-2	0	12	nt	nt

High-throughput results from PubChem.
